Hits are enriched below; roughly 9.2% of the tested compounds scored in any of these assays.
ELG1 DNA repair: ELG1-dependent DNA repair inhibition; HEK293T ELG1-luciferase reporter, luminescence, 16 h; DNA damage induced by 5-fluorouridine; Potency, µM (top dose mostly 46.1 µM), hits mostly inhibitors; 2.3% of 330,000 active; note: nearly all actives have a fitted effect of over 55% in size
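5-Fluorouridine DNA damage + compound/DMSO, 2,000 cells/well, 16 h, 37 °C/5% CO2. ONE-Glo, 30 min RT, luminescence. Readout = decrease in reporter signal.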
Rab9 promoter act: activators of Rab9 promoter | 2.8% of 320,000 active | Potency, µM (highest dose often 9.22 µM), actives largely listed as activators | Huh7 Rab9 promoter-luciferase reporter, luminescence, 24 h; note: nearly all actives have a fitted effect of over 60% in size
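Using Huh7 cells stably transfected with Rab9 promoter–luciferase, compounds were incubated 24 h at 37 °C, 5% CO2; luciferase luminescence was read 10 min after reagent addition.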
ELG1 genotoxic: inducers of genotoxicity in HEK293T ELG1-luciferase cells | HEK293T ELG1-luciferase reporter, luminescence, 16 h | Potency, µM (titrated, usually from 46 µM), hits mostly activators | 1.3% of 330,000 active; note: nearly all actives have a fitted effect of over 60% in size
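Screening used a luciferase reporter fused to human ELG1 in HEK293T cells. Luminescence was read on a CCD plate imager after 16 hr exposure and 30 min ONE-Glo incubation.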
NPC1 promoter act: activators of NPC1 promoter; Huh7 NPC1 promoter luciferase reporter, 24 h; Potency, µM (highest dose often 9.22 µM), most hits filed as activators; 2.4% of 320,000 active; note: nearly all actives have a fitted effect of over 60% in size
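Huh7 reporter cells (NPC1 promoter driving luciferase) are dosed with compound for 24 h at 37 °C, 5% CO2; luciferase detection reagent is then added and luminescence measured after 10 min at ambient temperature.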
FLuc counter: inhibits or activates purified firefly luciferase, miR-21 counter-screen; purified FLuc, Km substrates, luminescence inhibition; AID 588342; P08659; 6.9% of 360,000 active; Potency, µM (titrated, usually from 57.5 µM), actives largely listed as inhibitors; note: nearly all actives have a fitted effect of over 55% in size
Target sequence (P08659 whole entry, looked up): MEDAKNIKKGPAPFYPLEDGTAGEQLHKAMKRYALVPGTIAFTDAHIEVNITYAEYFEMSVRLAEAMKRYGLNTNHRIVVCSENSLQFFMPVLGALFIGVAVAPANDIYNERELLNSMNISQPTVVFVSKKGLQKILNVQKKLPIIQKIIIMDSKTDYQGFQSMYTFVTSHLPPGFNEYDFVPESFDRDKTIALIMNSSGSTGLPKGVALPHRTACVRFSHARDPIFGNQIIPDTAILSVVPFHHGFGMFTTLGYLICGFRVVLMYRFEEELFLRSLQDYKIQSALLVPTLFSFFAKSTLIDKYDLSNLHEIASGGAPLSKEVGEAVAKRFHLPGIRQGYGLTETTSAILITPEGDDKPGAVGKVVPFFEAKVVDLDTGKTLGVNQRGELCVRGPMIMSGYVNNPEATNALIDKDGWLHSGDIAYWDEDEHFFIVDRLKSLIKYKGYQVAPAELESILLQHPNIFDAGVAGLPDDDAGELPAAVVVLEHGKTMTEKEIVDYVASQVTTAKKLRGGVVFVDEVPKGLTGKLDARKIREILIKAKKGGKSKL
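Purified P. pyralis luciferase (10nM final) with 10uM D-luciferin and 10uM ATP (Km levels) in 50mM Tris acetate pH 7.5, 10mM Mg acetate, 0.01% Tween-20, 0.05% BSA; qHTS 6-point titration, ~60 µM downward; luminescence read.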
SMN2 splice enh: SMN2 splice variant enhancement; HEK293 SMN2-luciferase splicing reporter, luminescence, 30-36 h; Potency, µM (series often up to 46.1 µM), hits mostly activators; 2.8% of 210,000 active; AID 1458; note: nearly all actives have a fitted effect of over 55% in size
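qHTS luciferase splicing reporter: luminescence rises when SMN2 exon 7 is included in transfected HEK293 cells. Compound exposure lasted 30-36 h at 37C, with 4.5 mM final sodium butyrate as control, followed by a ONE-Glo read.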
Numbers stand for hits; 0 = inactive; ? = inconclusive; - = no result shown; [ ] = another dose, or the depositor's remark. Calls come from the whole dose curve; as a rule, active = well fitted curve in the direction sought with a large enough effect; inconclusive = small, poorly fitted or top-dose-only effect, or another doubt; inactive = no such curve, though single readings can be large; an effect the other way counts as inactive or inconclusive.

SMILES	ELG1 DNA repair	Rab9 promoter act	ELG1 genotoxic	NPC1 promoter act	FLuc counter	SMN2 splice enh
CN(C)S(=O)(=O)c1cccc(NC(=O)c2cccc(S(=O)(=O)N3CCc4ccccc43)c2)c1	16µM	0	0	0	-	-
CC(=O)OCC(=O)[C@@]1(O)CCC2C3CC(C)C4=CC(=O)C=CC4(C)C3C(O)CC21C (stereo not given in full)	-	-	-	-	-	0
Cc1cc(C)nc(NC(=O)NC(=O)c2ccccc2)n1	0	0	0	0	0	-
Cc1ccc(Cc2cnc(NC(=O)c3ccco3)s2)cc1	?	0.63µM	1.8µM	0.63µM	0.85µM	13µM
Cc1cc(Cl)ccc1OCCCC(=O)NNC(=O)c1ccccc1O	?	0	0	0	0	-
C=CS(=O)(=O)c1ccc(Oc2ccc(S(=O)(=O)C=C)cc2)cc1	2.59µM	0	0	0	0	0
O=C(CCS(=O)(=O)c1ccccc1)Nc1nc2cc3c(cc2s1)OCO3	?	0	0	0	13µM	-
COc1cccc2cc(-c3nc4ccc(C)cc4[nH]3)c(=O)oc12	-	-	-	-	0.536µM	-
COC(=O)c1ccc(C(=O)N=c2sccn2C)cc1	?	2.82µM	?	2.82µM	15.1µM	-
CCOC(=O)c1c(-c2ccc(C)o2)csc1NC(=O)CN1CCCCC1	0	0	0	0	0	0
COc1cccc2cc(C(=O)NCCc3c(C)[nH]c4ccc(F)cc34)c(=O)oc12	-	-	-	-	0	0
O=C(CCCc1ccccc1)NCCC1=CCCCC1	0	0	0	0	24µM	0
O=C(CS(=O)(=O)c1cccc2nsnc12)NCc1ccc(Cl)cc1	-	-	-	-	0	-
Cc1ccc(/C=N/Nc2nnc(Cc3ccccc3)c(=O)[nH]2)o1	0	0	0	0	0	0
Cc1cc(C)n(-c2ccc(C(=O)NCC(=O)Nc3cc(Cl)ccc3Cl)cc2)n1	0	-	0	-	-	-
COc1cc(/C=C/c2ccc3c([N+](=O)[O-])cccc3n2)ccc1OCC(=O)O	0	0	0	0	3.4µM	-
O=C(Nc1nc(-c2ccc3ccccc3c2)cs1)c1ccc(N2C(=O)CCC2=O)cc1	0	0	0	0	0	0
Cc1ccc(-c2nc3cccnc3s2)cc1NS(=O)(=O)c1ccc2c(c1)OCCO2	?	0	0	0	0	?
Cc1nn(Cc2ccccc2)c(Cl)c1C(=O)NCc1ccc(C)n1C	0	0	0	0	0	0
Cc1cc2cc3c(cc2nc1SCC(=O)O)OCCO3	0	0	0	0	0	0
Cc1ccc(Nc2nc3ccccc3s2)cc1	?	0.71µM	7.3µM	1µM	0.85µM	2.8µM
FC(F)Oc1ccc(-c2csc(=Nc3cccnc3)n2CC2CCCO2)cc1 (stereo not given)	?	0	0	0	0	0
CCn1c(CNC(=O)c2ccc(OC)cc2)nnc1SCC(=O)Nc1ccc(F)cc1	-	-	-	-	0	0
O=C(Nc1cc2c3c(c1)CC(=O)N3CCC2)c1ccc(Br)o1	?	0	0	0	0	-
Cc1cccc(C(=O)NNC(=O)c2c(-c3ccccc3Cl)noc2C)c1O	0	0	0	0	0	-
SMILES	ELG1 DNA repair	Rab9 promoter act	ELG1 genotoxic	NPC1 promoter act	FLuc counter	SMN2 splice enh
Cc1cccc(NC(=O)/C(C#N)=C/c2ccc(F)cc2)n1	0	0	0	0	5.36µM	-
c1ccc(-c2nccc(-c3ccc4c(c3)OCO4)n2)cc1	?	?	?	?	19µM	?
CC1=NC(=O)C(N=Nc2ccccc2)N1c1ccccc1 (stereo not given)	?	3.5µM	?	0	?	16µM
CC1CCCC(C)N1C(=O)/C=C/c1ccc(S(=O)(=O)N2CCOCC2)cc1 (stereo not given)	13µM	0	0	0	0	-
CC(C)C(=O)Nc1cccc(-c2nc3ncccc3o2)c1	0	0	0	0	0	-
Cc1ccc(-c2nn(-c3ccccc3)cc2CN(C)C(=O)CCC(=O)O)cc1C	0	0	0	0	19µM	0
COc1ccc(C)cc1NC(=O)c1cc2ccccn2n1	-	-	-	-	21µM	-
Cc1ccc(N2CCN(C(=O)c3cn(C)c4ccc(S(=O)(=O)N5CCCC5)cc4c3=O)CC2C)cc1 (stereo not given)	-	-	-	-	0	0
Cc1cccc(C(=O)Nc2nnc(-c3ccc(C(C)(C)C)cc3)s2)c1	0	0	0	0	11µM	0
CCN(C(=O)COC(=O)CCNS(=O)(=O)c1ccccc1F)c1c(N)n(Cc2ccccc2)c(=O)[nH]c1=O	0	-	0	-	-	-
C=CCC1(CC=C)CCCN1C(=O)C1CCC(=O)N(CCc2ccccc2)C1 (stereo not given)	?	2.8µM	?	4µM	11µM	-
O=C(c1cc2cc(Br)ccc2o1)N1CCCC1	?	?	?	?	?	0
CSc1ccccc1C(=O)N1CCCC(CCC(=O)NCc2ccc(F)c(F)c2)C1 (stereo not given)	?	0	0	0	0	-
Cc1cccc(CCNc2ncnc3onc(-c4ccc(Cl)cc4)c23)c1	-	-	-	-	0	0
Nn1c(SCC(=O)NC(=O)Nc2ccc3c(c2)OCCO3)nnc1C1CC1	?	?	0	0	19µM	?
